Compounds with a hit are over-represented: about 1.9% of the library has one in this group of screens.
Cardio protect = myocardial damage modulation in H9c2 cells | H9c2 cardiomyocytes, H2O2 injury protection, ATPLite, 2 h | protection from H2O2 cell death, % at 20 µM | 0.63% of 360,000 active | AID 588492;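 active = compounds giving at least 50% protection of heart cells from peroxide-induced death in the single-dose screen, raw or plate-pattern-corrected value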;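 also: 0% = DMSO wells with peroxide and 100% = DMSO wells without peroxide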
PP5 primary = inhibitors of human protein phosphatase 5 (PP5); purified PP5c, OMFP substrate fluorescence; inhibition, % at 6.7 µM; 0.18% of 320,000 active;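 active = inhibition above the campaign's mean inhibition across all tested compounds plus 3 SD, cut at about 9.5% in these data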;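 also: 0% = DMSO only and 100% = 100 µM cantharidin control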
ATG4B inhibitor = blocks human ATG4B protease cleavage of LC3 substrate | Q9Y4P1 | ATG4B cleavage of LC3-PLA2, NBD-HPC fluorescence, 1 h | inhibition, % at 8.33 µM | 0.51% of 340,000 active; in the data active = inhibition above about 40%
PP1 inh = blocks human PP1-alpha phosphatase, a PP5 counter-screen. P62136. 0.9% of 320,000 active. inhibition, % at 6.7 µM. AID 2235. purified PP1alpha, OMFP fluorescence;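 active = inhibition above the mean inhibition of all tested compounds plus 3 SD, computed separately for each screening campaign, cut at about 15% in these data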
Target sequence (P62136 whole entry, looked up): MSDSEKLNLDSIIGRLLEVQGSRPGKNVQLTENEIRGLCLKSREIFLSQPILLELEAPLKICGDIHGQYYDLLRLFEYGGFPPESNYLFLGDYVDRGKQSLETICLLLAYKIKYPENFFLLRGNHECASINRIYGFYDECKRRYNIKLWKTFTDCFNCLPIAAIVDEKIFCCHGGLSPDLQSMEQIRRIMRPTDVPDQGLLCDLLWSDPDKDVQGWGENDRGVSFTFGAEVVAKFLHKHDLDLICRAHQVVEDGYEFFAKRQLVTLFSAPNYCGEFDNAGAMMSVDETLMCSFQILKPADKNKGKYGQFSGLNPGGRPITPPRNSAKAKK
PP1 confirm = confirmation of human PP1 phosphatase inhibitors; AID 2358; shares compounds with PP1 inh; inhibition, % at 6.7 µM; 52% of 1,900 active; purified PP1alpha, OMFP substrate fluorescence;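 active = mean PP1 inhibition above a set limit taken from the earlier primary screen, cut at about 15% in these data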
PP5 inh counter = counter-screen for PP1 inhibitors: human PP5 phosphatase inhibition. shares compounds with PP1 inh. purified PP5c, OMFP fluorescence. inhibition, % at 6.7 µM. 4% of 1,900 active. AID 2360;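 active = mean PP5 inhibition over triplicate wells above about 9.5% taken from the earlier PP1 screen, limit read from the data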
Numbers without * were called inactive; . = not tested or not shown.

SMILES | Cardio protect | PP5 primary | ATG4B inhibitor | PP1 inh | PP1 confirm | PP5 inh counter
Cc1ccc(C(=O)NCCNC(=O)COc2ccc(Cl)cc2)cn1 | 3 | 1 | 4 | 0 | . | .
O=C1/C(=C\c2cccnc2)Sc2ccccc21 | -3 | 3 | 3 | 19* | 16* | -3
O=C(COc1ccc(F)cc1)Nc1nc(-c2ccccn2)cs1 | 59* | 5 | -12 | 27* | 35* | -3
COc1ccc(-c2nn(Cc3ccccc3)cc2C(=O)N2CCN(c3ncccn3)CC2)cc1OC | -2 | -1 | 3 | 2 | . | .
O=C(N/N=C/c1ccc(O)c2ncccc12)c1cccc(Br)c1 | -1 | -1 | -3 | 21* | 18* | 1
Fc1ccc(-c2nnc(-c3ccc4ccccc4c3)o2)cc1 | -14 | . | -9 | . | . | .
O=C(N/N=C\c1c(O)ccc2ccccc12)c1ccc(O)cc1 | 48 | 4 | -26 | 4 | . | .
CC(=O)N1CCN(c2ccc(NC(=O)c3ccc4ccccc4c3)cc2)CC1 | -1 | -6 | -2 | 8 | . | .
C[C@H](CO)N1C[C@H](C)[C@@H](CN(C)Cc2cccnc2)Oc2cc(-c3cccnc3)ccc2S1(=O)=O | -1 | . | . | . | . | .
CCN(CC)S(=O)(=O)c1cccc(N=NC2=C(O)CCCC2=O)c1 | -7 | -2 | 0 | 57* | 0 | -4
Cc1ccc(OCCN2C(=O)C(=O)c3cc(C)ccc32)cc1 | -5 | 0 | -9 | 18* | 8 | -4
Cc1cc(=O)oc2cc(OCC(=O)NC3CCCC3)ccc12 | 0 | 1 | -9 | 2 | . | .
Cc1cc(Cl)ccc1Oc1ccccc1C(=O)CC#N | 1 | 1 | 9 | 20* | 0 | -8
Cc1ccc(-c2nn(-c3ccccc3)cc2C2CC(c3cccs3)=NN2C(=O)CCCC(=O)O)cc1 (centres undefined) | 7 | -1 | 2 | 12 | . | .
CCn1cc(C(=O)NCc2ccco2)c(=O)c2cc(S(=O)(=O)N3CCc4ccccc4C3)ccc21 | 13 | 3 | -7 | 19* | 18* | 1
CCOC(=O)c1sc(-c2cccc(C(F)(F)F)c2)nc1O | 11 | -2 | -6 | 18* | 17* | -3
O=C(Nc1ccc(N2CCN(C(=O)c3ccco3)CC2)cc1)c1ccc(Br)cc1 | 2 | 1 | -10 | 21* | 39* | -2
Cc1ccc(-n2nc3c(N4CCC(C(=O)NCCc5cccs5)CC4)nnc(C)c3c2C)cc1 | -13 | 3 | -8 | 4 | . | .
O=[N+]([O-])c1nccn1CCCCCCN1CCOCC1 | 11 | . | . | . | . | .
O=S(=O)(Nc1cccc(S(=O)(=O)N2CCCC2)c1)c1cccc(Br)c1 | -1 | -2 | 5 | -3 | . | .
O=C(/C=C/c1ccc(F)cc1)NC(=S)NNC(=O)[C@H]1C[C@@H]1c1ccccc1 | 10 | 3 | -8 | 18* | 7 | -3
CC[C@]12c3[nH]c4ccc(OC)cc4c3CCN1C(=O)C(CC(=O)NCc1ccco1)C[C@@H]2C(=O)N1CCN(C(=O)c2ccco2)CC1 (some centres undefined) | 9 | . | . | . | . | .
CCOc1ccc(NC(=O)CN(C)C(=O)CCc2nc3ccccc3c(=O)[nH]2)cc1OCC | 50 | . | . | . | . | .
CC(C)C(=O)NC(c1ccc(Cl)cc1Cl)c1ccc2cccnc2c1O (centres undefined) | 50 | 2 | -1 | 27* | 20* | -3
O=S(=O)(/N=C(/NS(=O)(=O)c1ccccc1)c1ccccc1)c1ccccc1 | -1 | 2 | -5 | 1 | . | .
COc1cc(NC(=O)COC(=O)c2ccccc2SCC(=O)N2CCCC2)cc(OC)c1 | 0 | 0 | -1 | -5 | . | .
CCOc1ccc(CNc2ccc(N3CCN(Cc4ccccc4)CC3)cc2)cc1 | -4 | 4 | 5 | 9 | . | .
CC1CCCN(S(=O)(=O)c2ccc(C(=O)Nc3nnc(-c4ccccn4)o3)cc2)C1 (centres undefined) | 18 | 1 | 5 | 18* | 15* | -1
Cc1ccc(C2=N/C(=C\c3ccc(F)cc3)C(=O)N2)cc1 | -10 | 3 | -1 | -1 | . | .
O=C(CCN1C(=O)C2CC=CCC2C1=O)Nc1cccc(Cl)c1 (centres undefined) | 2 | 0 | -7 | 4 | . | .

Source: PubChem BioAssay (several laboratories)
